HGIII-sPLA2 inh: Inhibits HGIII-sPLA2 liposome hydrolysis, primary screen; inhibition, % at 12.2 µM; actives 0.56% (n = 370,000); QFRET BODIPY PC-A2 liposome hydrolysis, fluorescence; Q9NZ20;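 active = inhibition above mean plus 3 SD of compounds lying within the high and low control bounds, cut at about 19% in these data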;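 note: 0% = median of test compound wells and 100% = no enzyme DMSO wells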
Target sequence (Q9NZ20 whole entry, looked up): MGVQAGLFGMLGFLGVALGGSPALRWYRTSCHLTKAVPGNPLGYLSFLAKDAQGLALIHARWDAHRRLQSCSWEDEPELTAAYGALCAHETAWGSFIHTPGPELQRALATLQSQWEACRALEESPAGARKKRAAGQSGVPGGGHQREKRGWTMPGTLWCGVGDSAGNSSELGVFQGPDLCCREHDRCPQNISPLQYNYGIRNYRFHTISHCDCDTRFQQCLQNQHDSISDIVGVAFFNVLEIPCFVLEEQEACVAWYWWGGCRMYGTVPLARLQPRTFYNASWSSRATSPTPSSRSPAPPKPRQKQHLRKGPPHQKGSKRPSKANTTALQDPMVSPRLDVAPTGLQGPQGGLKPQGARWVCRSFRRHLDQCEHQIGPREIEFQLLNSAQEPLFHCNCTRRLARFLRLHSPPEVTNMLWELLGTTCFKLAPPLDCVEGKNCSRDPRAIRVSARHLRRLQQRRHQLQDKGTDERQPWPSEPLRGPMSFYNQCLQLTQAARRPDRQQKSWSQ
ARNT TACC3 PPI: disrupts binding between human ARNT and TACC3; inhibition, % at 9.99 µM; Q9Y6A5; AlphaScreen His-ARNT PAS-B/GST-TACC3 binding, luminescence; TACC3 fragment carries E629A point mutation; actives 0.66% (n = 390,000);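 active = mean inhibition of replicates at least 50% and at least half of replicates each reaching 50%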;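 note: 0% = complete ARNT plus TACC3 wells and 100% = ARNT alone without TACC3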
DAGLB inh: blocks human DAGLB lipase activity; Q8NCG7; HEK293T DAGLB membrane lysate, EnzChek fluorogenic substrate; inhibition, % at 5.17 µM; actives 0.059% (n = 340,000); in the data active = inhibition above about 34%;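 note: 0% = enzyme with vehicle and 100% = wells lacking enzyme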
NadD inh: NadD (S. aureus) enzyme inhibition; purified NadD enzyme, colorimetric absorbance read-out; inhibition, % at 20 µM; actives 0.78% (n = 360,000); in the data active = inhibition above about 26%
Neddylation inh: blocks human cullin neddylation. P61081+Q13564. TR-FRET cullin neddylation, biochemical. inhibition, % at 25 µM. actives 0.58% (n = 360,000). AID 651699; in the data active = inhibition above about 36%
An asterisk follows results filed as active; · = not tested or not shown; + = active, no number. Most compounds without a hit are left out; they make up all but 2% or so of the library.

SMILES	HGIII-sPLA2 inh	ARNT TACC3 PPI	DAGLB inh	NadD inh	Neddylation inh
COc1ccccc1-c1cnc2c(c1)C(=O)N([C@@H](C)CO)C[C@H](C)[C@H](CN(C)C(=O)CN(C)C)O2	·	-1	·	·	·
N=c1oc2c3c4c(cc2cc1C(=O)Nc1ccccc1)CCCN4CCC3	·	-3	-175	31*	-70
Cc1cccc(NC(=O)Cn2nc(-c3ccco3)ccc2=O)c1C	1	6	-2	0	43*
CO[C@H]1CC[C@H]2CCN(C)C(=O)[C@H](C)[C@@H](OC)CN(C)C(=O)c3cc(C#N)ccc3OC[C@H]1O2	·	-2	·	·	·
Oc1ccc(/C=N/Nc2cc(N3CCCC3)nc(N3CCCC3)n2)cc1O	2	24	5	36*	12
O=C(Nn1cc(C(=O)Nc2ccccc2F)c2ccccc2c1=O)c1cnccn1	-5	60*	2	-5	-6
CO/N=C(/C(=O)N[C@@H]1C(=O)N2C(C(=O)O)=CCS[C@H]12)c1cnc(N)s1	·	·	·	39*	17
CN(CC1CCCO1)S(=O)(=O)c1ccc(C(=O)Nc2nc(-c3ccccn3)cs2)cc1 (configuration not stated)	·	59*	2	6	7
CCOC(=O)c1sc(=S)[nH]c1C	23*	0	0	2	-23
O=S(=O)(Nc1cccc(-c2nc3cccnc3s2)c1)c1cccs1	-31	1	3	-3	·
COC(=O)CCC(=O)OC1(C)C(=O)C=C2C=C(C3CC3)N(CCCCO)C=C2C1=O (configuration not stated)	9	32*	1	1	-10
Cc1cccc(CN2CCc3c([nH]c4ccccc34)C2)c1	6	10	-2	-8	29
CN(/C=C/c1c([N+](=O)[O-])c(=O)n(C)c(=O)n1C)c1ccccc1	2	+	1	-2	-21
Cc1cc(=O)[nH]c2c(N=Nc3ccc(O)cc3)c(N)nn12	-4	47*	-4	0	-38
CC=Cc1ccc2n(c1=O)C[C@H]1[C@H](CO)[C@@H](C(=O)NCCN3CCCC3)N(C(=O)NC(C)C)[C@@H]21 (mixture of isomers)	·	-1	·	·	·
O=C(NC(=S)NNC(=O)c1cnccn1)c1ccc(F)cc1	4	68*	0	1	2
COc1ccc(-n2cc(CNCc3cnc4ccccn34)c(-c3cccc(F)c3)n2)cc1	-7	3	-4	2	42*
C[C@@H]1CCCCO[C@H](CN(C)CC2CCCCC2)[C@H](C)CN([C@H](C)CO)C(=O)c2cc(NC(=O)C3CCCCC3)ccc2O1	·	17	·	·	·
CCCNC(=O)C[C@H]1CC[C@@H]2[C@@H](COc3ccc(NC(=O)Nc4ccccc4F)cc3C(=O)N2C)O1	·	3	·	·	·
C[C@H](CCC(=O)O)[C@H]1CC[C@H]2[C@@H]3CC[C@@H]4C[C@H](O)CC[C@]4(C)[C@H]3C[C@H](O)[C@]12C	-13	-6	5	2	-5
Cc1cc(-c2csc(NC(=O)c3ccc(S(=O)(=O)N(C)C)cc3)n2)c(C)n1-c1ccccc1	-5	-7	1	40*	-7
Cc1c(Cl)cccc1NS(=O)(=O)c1ccc2c(c1)C1C=CCC1C(c1ccc(C(=O)O)cc1)N2 (configuration not stated)	·	16	21	34*	0
CCCn1c(=O)c2c(nc3n2CCCN3Cc2ccccc2)n(C)c1=O	8	49*	-5	-3	10
Cc1ccc(S(=O)(=O)CCC(=O)Nc2nc(-c3ccncc3)cs2)cc1	2	-3	0	0	-10
CN(C)C(=O)c1ccc2c(c1[N+](=O)[O-])C(=O)c1ccccc1C2=O	1	6	3	7	-30
SMILES	HGIII-sPLA2 inh	ARNT TACC3 PPI	DAGLB inh	NadD inh	Neddylation inh
CN(C)C(=O)C[C@H]1CC[C@@H]2[C@H](COC[C@H](O)CN2C(=O)C2CC2)O1	·	-2	·	·	·
CO[C@H]1CN(C)C(=O)c2ccc(NC(C)=O)cc2OC[C@H](C)N(CC2CC2)C[C@H]1C	·	-7	·	·	·
Cc1ccc(N=Nc2c(C)[nH]n(C(N)=S)c2=O)cc1C	7	-1	10	2	-38
O=C(Nc1cccc(F)c1)N[C@@H]1CC[C@H](CCNS(=O)(=O)c2cccc(Cl)c2)O[C@H]1CO	·	1	·	·	·
COc1ccc(N2C(=O)CC(c3ccc(OC(C)C)cc3)C2=O)cc1 (configuration not stated)	-7	1	0	-7	4
Cc1ccc(NC2C(=O)NC(=O)NC2=O)cc1	11	41*	-27	0	4
O=C1c2cccc3c([N+](=O)[O-])ccc(c23)C(=O)N1c1ccccn1	4	-2	-11	-1	30
C=CCn1c(-c2c[nH]c3ccccc23)n[nH]c1=S	1	-4	1	-4	5
COc1ccc(NC(=O)Nc2ccc3c(c2)C(=O)N([C@@H](C)CO)C[C@H](C)[C@@H](CN(C)S(=O)(=O)c2cn(C)cn2)OCCCC[C@H](C)O3)cc1	·	1	·	·	·
Cc1noc(C)c1NC(=O)Nc1ccc2c(c1)C(=O)N([C@@H](C)CO)C[C@@H](C)[C@@H](CN(C)Cc1ccc(Cl)c(Cl)c1)OCCCC[C@@H](C)O2	·	18	·	·	·
CN(C)CCCN(C(=O)c1cc2ccccc2oc1=O)c1nc2ccc(F)cc2s1	-8	·	-2	-4	-14
COc1cc(/C=N/NC(=O)C(Cc2c[nH]c3ccccc23)NC(=O)OCc2ccccc2)cc([N+](=O)[O-])c1O (configuration not stated)	-38	28	30	42*	-69
COc1ccc2c(c1)c(C)cc[n+]2Cc1ccccc1	3	6	-1	-4	43*
Cc1c(C(=O)N/N=C/c2ccncc2)no[n+]1[O-]	7	69*	-1	-3	-5
COc1ccc(O)c(C2=Nc3ccccc3N=C(c3ccco3)C2)c1	3	53*	0	-3	5
C[C@@H]1CN([C@@H](C)CO)C(=O)c2cc(NS(=O)(=O)c3cn(C)cn3)ccc2O[C@H]1CN(C)S(=O)(=O)c1cccs1	·	1	·	·	·
Cc1ccc(Cn2ncc3c(NCCN(C)C)ncnc32)cc1	-2	0	5	-6	-1
CO[C@@H](CN(C)C(=O)c1ccc2c(c1)OCO2)[C@@H](C)CN([C@@H](C)CO)S(=O)(=O)c1ccc(C)cc1	·	2	·	·	·
Cc1ccc(NC(=O)c2cc3ccccc3oc2=N)cc1	10	-4	3	1	0
Cc1cc(C(=O)Nc2c(C)n(C)n(-c3ccccc3)c2=O)c2ccccc2n1	3	-19	2	5	1
COCCn1c(C)cc(C(=O)COC(=O)c2ccccc2Br)c1C	-7	2	0	0	9
C[C@@H]1CCCCO[C@@H](CN(C)S(=O)(=O)c2cn(C)cn2)[C@H](C)CN([C@H](C)CO)C(=O)c2cc(NC(=O)CCC(F)(F)F)ccc2O1	·	-8	·	·	·
O=C(O)C[C@H]1C=C[C@@H](NC(=O)Nc2ccccc2)[C@@H](CO)O1	·	-9	·	·	·
O=C(Cn1nc(-c2ccco2)ccc1=O)Nc1ccc(Br)cc1	-4	4	1	0	45*
CCOC(=O)c1cc(-c2ccccc2)sc1NC(=O)COC(=O)c1ccc(Cl)c(S(N)(=O)=O)c1	·	-5	3	42*	-110

Source: PubChem BioAssay
